Measurements published in PubChem BioAssay (NCI).
Several values for one entry are separate records, joined by “and”; a condition that tells them apart may be missing. Equal entries are not always repeated. The panel holds about 83,000 compounds, 20% with a hit somewhere; the sample as a whole holds those more often.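 Plates (96-well) were seeded with cells, treated with compound at one concentration, and incubated for 48 hours before percent growth was determined.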 Activity calls are given as the source filed them. The calls were made as follows: active = growth percent below 10; inactive = the rest.

How the values were obtained:
Experiment in all cases: NCI-60 one-dose screen, 48 h (100 = growth as untreated, 0 = no growth, -100 = all killed)
DU-145 prostate = settings: 10 µM unless noted
K-562 leukemia = settings: 10 µM
MALME-3M melanoma = settings: 10 µM
MDA-MB-231 breast = settings: 10 µM
RXF 393 renal = settings: 10 µM unless noted
SF-268 CNS = settings: 10 µM
SF-295 CNS = settings: 10 µM
SF-539 CNS = settings: 10 µM
UACC-257 melanoma = settings: 10 µM
HCT-15 colon = settings: 10 µM
HT29 colon = settings: 10 µM
SNB-75 CNS = settings: 10 µM
SNB-19 CNS = settings: 10 µM
U251 CNS = settings: 10 µM unless noted
PC-3 prostate = settings: 10 µM
UACC-62 melanoma = settings: 10 µM
LOX IMVI melanoma = settings: 10 µM unless noted
SK-MEL-5 melanoma = settings: 10 µM unless noted
SK-MEL-28 melanoma = settings: 10 µM

Measured: growth

CC1=CC(C)=Nc2ccc(Cl)cc2N1
inactive: DU-145 prostate 106% | K-562 leukemia 90.3% | MALME-3M melanoma 96.9% | MDA-MB-231 breast 110% | RXF 393 renal 113% | SF-268 CNS 98.9% | SF-295 CNS 107% | SF-539 CNS 100% | UACC-257 melanoma 104% | HCT-15 colon 113% | HT29 colon 119% | SNB-75 CNS 90.4% | SNB-19 CNS 106% | U251 CNS 101% | PC-3 prostate 91.9% | UACC-62 melanoma 103% | LOX IMVI melanoma 91.4%

COC1OCC(O)C(O)C1O (stereo not drawn)
inactive: DU-145 prostate 105% | K-562 leukemia 104% | MALME-3M melanoma 103% | MDA-MB-231 breast 110% | RXF 393 renal 106% | SF-268 CNS 98.4% | SF-295 CNS 105% | SF-539 CNS 107% | HCT-15 colon 98.5% | HT29 colon 104% | SNB-75 CNS 80.8% | SNB-19 CNS 113% | U251 CNS 94.5% | PC-3 prostate 92.4% | SK-MEL-5 melanoma 101% | UACC-62 melanoma 105% | LOX IMVI melanoma 95.3% | SK-MEL-28 melanoma 106%

O=C1C=C(O)c2ccccc2C1=O.[Ag]
inactive: DU-145 prostate 121% | K-562 leukemia 83.5% | MALME-3M melanoma 85.3% | MDA-MB-231 breast 89.2% | SF-268 CNS 113% | SF-295 CNS 97% | SF-539 CNS 114% | UACC-257 melanoma 76.2% | HCT-15 colon 88.2% | HT29 colon 81.9% | SNB-75 CNS 87.9% | SNB-19 CNS 102% | PC-3 prostate 78.7% | UACC-62 melanoma 108% | SK-MEL-28 melanoma 92.3%

CC(=O)OCC(OC(C)=O)C(OC(C)=O)C(OC(C)=O)C(OC(C)=O)C(/C=N/Nc1ccccc1)=N/Nc1ccccc1 (stereo not drawn)
inactive: DU-145 prostate 78.4% | K-562 leukemia 22.4% | MALME-3M melanoma 84.5% | MDA-MB-231 breast 58.8% | RXF 393 renal 77% | SF-268 CNS 71.5% | SF-295 CNS 46.6% | SF-539 CNS 89.9% | UACC-257 melanoma 82.3% | HCT-15 colon 59.5% | HT29 colon 56.1% | SNB-75 CNS 87.4% | SNB-19 CNS 88.9% | U251 CNS 72.5% | PC-3 prostate 55.9% | SK-MEL-5 melanoma 91.9% | LOX IMVI melanoma 36.8%

Nc1nc(=S)c2ncn(C3OC(CO)C(O)C3O)c2[nH]1 (stereo not drawn)
inactive: DU-145 prostate 108% and 23.2% | K-562 leukemia 108% | MALME-3M melanoma 170% and 15% | MDA-MB-231 breast 105% and 26.1% | SF-268 CNS 101% and 34.5% | SF-295 CNS 109% and 18.3% | SF-539 CNS 107% and 22.3% | UACC-257 melanoma 98.9% and 31.5% | HT29 colon 100% and 14.3% | SNB-75 CNS 101% and 27.5% | SNB-19 CNS 107% and 78.6% | U251 CNS 105% and 54.1% | PC-3 prostate 33.4% | SK-MEL-5 melanoma 116% and 22.7% | SK-MEL-28 melanoma 115% and 50.8%
104% (inactive) and 7.31% (active): LOX IMVI melanoma
102% (inactive) and 0.101% (active): UACC-62 melanoma
108% (inactive) and -8.38% (active): RXF 393 renal
107% (inactive) and 9.43% (active): HCT-15 colon

O=C(/C=C/c1cccnc1)c1ccccc1
inactive: DU-145 prostate 105% | K-562 leukemia 28.9% | MALME-3M melanoma 94.2% | MDA-MB-231 breast 116% | RXF 393 renal 112% | SF-268 CNS 100% | SF-295 CNS 112% | SF-539 CNS 96.2% | UACC-257 melanoma 93.5% | HCT-15 colon 63.2% | HT29 colon 14.1% | SNB-75 CNS 87.8% | SNB-19 CNS 82.8% | U251 CNS 37.3% | PC-3 prostate 88.1% | SK-MEL-5 melanoma 103% | UACC-62 melanoma 103% | LOX IMVI melanoma 27.5%

CCCCCC(C)c1ccc(O)c(C)c1 (stereo not drawn)
inactive: DU-145 prostate 103% | K-562 leukemia 90.6% | RXF 393 renal 113% | SF-268 CNS 98.3% | SF-295 CNS 95.5% | SF-539 CNS 103% | UACC-257 melanoma 99.3% | HCT-15 colon 103% | HT29 colon 103% | SNB-75 CNS 92.1% | U251 CNS 107% | PC-3 prostate 103% | SK-MEL-5 melanoma 104% | LOX IMVI melanoma 98%
